HPGD inh = HPGD (human) dehydrogenase inhibition. P15428. purified HPGD, NADH fluorescence kinetic, PGE2 substrate. Potency, µM, most hits filed as inhibitors. 150,000 compounds, 4.3% hits
Target sequence (P15428 whole entry, looked up): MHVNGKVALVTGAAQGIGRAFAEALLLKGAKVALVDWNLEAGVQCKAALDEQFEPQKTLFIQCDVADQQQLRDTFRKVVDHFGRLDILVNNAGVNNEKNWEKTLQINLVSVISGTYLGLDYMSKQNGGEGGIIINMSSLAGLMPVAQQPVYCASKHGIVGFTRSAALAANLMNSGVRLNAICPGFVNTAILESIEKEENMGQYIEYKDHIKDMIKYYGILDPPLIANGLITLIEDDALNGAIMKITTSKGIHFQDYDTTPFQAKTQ
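20 nM HPGD preincubated 15 min at room temperature with compound in 50 mM Tris-HCl pH 8, 0.01% Tween 20. Started with 1 mM NAD+ and 30 uM prostaglandin E2; NADH fluorescence (360/450 nm) read 5 times over 30-s intervals, last minus first.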
IMPase Li cell = membrane-permeable IMPase blocker, potentiated with lithium; 210,000 compounds, 0.35% hits; Potency, µM (top dose mostly 59.4 µM), actives largely listed as inhibitors; CHO-M1 cells, IP1 TR-FRET (IP-One), carbachol + lithium; AID 1457; active = well fitted curve in the direction sought with a large enough effect; inconclusive = small, poorly fitted or top-dose-only effect, or another doubt; inactive = no such curve, though single readings can be large; an effect the other way counts as inactive or inconclusive;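 note: IP1 builds up when IMPase is blocked and the TR-FRET signal falls; nearly all actives have a fitted effect of over 50% in size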
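Lithium-sensitised IP1 accumulation assay; M1-expressing CHO cells treated 30 min at 37C with compound. Competitive antibody detection by time-resolved FRET followed a 10 min room-temperature lysis step.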
NPSR antag = blocks cAMP signaling of the human neuropeptide S receptor. 220,000 compounds, 1% hits. CHO-NPSR cells, cAMP TR-FRET, antagonist mode. Q6W5P4. Potency, µM (highest dose often 38.3 µM), usual class: inhibitors; active = well fitted curve in the direction sought with a large enough effect; inconclusive = small, poorly fitted or top-dose-only effect, or another doubt; inactive = no such curve, though single readings can be large; an effect the other way counts as inactive or inconclusive; note: nearly all actives have a fitted effect of over 50% in size
IMPase cell inh = membrane-permeable compound that blocks inositol monophosphatase | P97697 | AID 901 | inhibition (IP1 accumulation), % at 46.1 µM | 120,000 tested, under 10 active | CHO-M1 cells, IP1 accumulation, HTRF TR-FRET ratio; active = well fitted curve in the direction sought with a large enough effect in the signal ratio, not every such curve was filed as active; inconclusive = small, poorly fitted or top-dose-only effect, or a change in a side signal; inactive = no such curve, though single readings can be large or run the other way; the % refers to the signal ratio;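 note: cells stimulated with carbachol in lithium chloride buffer; higher means more IMPase inhibition seen as more IP1 and lower FRET ratio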
Target sequence (P97697 whole entry, looked up): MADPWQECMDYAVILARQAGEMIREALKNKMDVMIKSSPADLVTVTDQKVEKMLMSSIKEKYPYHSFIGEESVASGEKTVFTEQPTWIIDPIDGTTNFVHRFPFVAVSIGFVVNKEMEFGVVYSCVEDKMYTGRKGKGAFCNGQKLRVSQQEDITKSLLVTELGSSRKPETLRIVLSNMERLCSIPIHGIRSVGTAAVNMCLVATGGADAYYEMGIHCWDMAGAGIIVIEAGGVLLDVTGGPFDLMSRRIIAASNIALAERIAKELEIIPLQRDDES
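CHO-M1, 2000 cells/well, cultured 16–30 h; cpd up to 46 uM; carbachol (50 uM solution, stimulation buffer w/ 50 mM LiCl, pH 7.4), 30 min 37C; IP-One TR-FRET, 10 min RT; Ex 320/Em 665, 620; Hill-fit AC50.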
ALDH1A1 block = ALDH1A1 (human) enzyme inhibition; P00352; 220,000 compounds, 7.3% hits; Potency, µM (top dose mostly 75.3 µM), most hits filed as inhibitors; Purified ALDH1A1, NADH fluorescence, propionaldehyde substrate
PNC inhibitor = blocks assembly of the perinucleolar compartment; PC3M PTB-GFP, PNC prevalence imaging, 16 h; hits give low values; activity change (PNC), negative = inhibition, % at 10 µM; 140,000 compounds, 3.1% hits;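 active = readout at or below -70, meaning at least 70% loss of cells showing the perinucleolar compartment, a nuclear body marking cancer cells; inconclusive = readout between -30 and a set limit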
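Read-out is percentage of cells bearing a perinucleolar compartment, from automated 20x imaging of fixed, Hoechst-stained PC3M PTB-GFP cells. Cells were seeded 4 h, then exposed 16 h to compound (23 nl of library stock) in duplicate plates.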
Hits are given with their value; 0 = inactive; ? = inconclusive; - = no result shown; [ ] = dose if it differs, or a comment. In the library only some 11% were active in any assay of this set; here they are far more common. Unless noted, calls come from the whole dose curve; as a rule, active = well fitted inhibition curve with a large enough effect (not every such curve was filed as active); inconclusive = small, poorly fitted or top-dose-only effect, or another doubt; inactive = no such curve, though single readings can be large or run the other way.

SMILES | HPGD inh | IMPase Li cell | NPSR antag | IMPase cell inh | ALDH1A1 block | PNC inhibitor
CCCCNC(=O)c1ccc2nc(-c3ccco3)c(-c3ccco3)nc2c1 | 25µM | 0 | 0 | 0 | 5µM | ?
CCOC(=O)C1(CCOc2ccccc2)CCN(Cc2ccc(C)o2)CC1 | - | 0 | 0 | - | 17.8µM | -
COc1cc2ccc(=O)oc2c(CC=C(C)C)c1OC | - | - | 0 | - | - | -
COc1ccc(CN(C(=S)Nc2ccccc2)C2CC(=O)N(c3ccccc3)C2=O)cc1 (configuration not stated) | 0 | 0 | 0 | 0 | 0 | 0
C=CCN1C(=O)/C(=C2/Sc3ccccc3N2C)SC1=Nc1c(C)n[nH]c1C | 0 | ? | 0 | 0 | ? | ?
O=C(COC(=O)c1ccccc1C(=O)c1ccc(Cl)c([N+](=O)[O-])c1)NC1CCCCCC1 | 0 | 0 | 10µM | 0 | 14µM | 0
Cc1nnc(N/N=C/c2ccc(-c3ccc(Br)cc3)o2)n1N | - | 0 | 0 | - | 7.94µM | -
CC(=O)c1ccc(N2CCN(C(=O)Nc3ccc(Cl)cc3)CC2)cc1 | - | 0 | 0 | - | 0 | -
CC1=CC2=NCC(O)CN2C=C1 (configuration not stated) | ? | 0 | 0 | 0 | ? | 0
CCOCCCNC(=O)C(NC(=O)c1ccccc1O)c1ccc(C)cc1 (configuration not stated) | - | 0 | 0 | - | ? | -
Cc1cccc(NC(=S)NCCc2ccccc2)n1 | - | 0 | 0 | - | ? | -
O=C(Nc1cccc(O)c1)c1cc(S(=O)(=O)N2CCCC2)ccc1Cl | 0 | 0 | 0 | 0 | 5.01µM | 0
O=C1CSC(=Nc2ccccc2)N1Cc1ccccc1 | - | 0 | 0 | - | 0 | -
C[n+]1c2n(c3ccccc31)N=C(c1ccc(Br)cc1)CS2 | 0 | 0 | 0 | 0 | 17.8µM | 0
COCCn1c(SCC(=O)N2CCCCC2)nc2ccccc2c1=O | 0 | 0 | 0 | 0 | 10µM | 0
CC1(C)CC(c2nc(-c3ccc(Cl)cc3)cs2)CCS1 (configuration not stated) | 0 | 0 | 0 | 0 | 0 | 0
C=CCN1C(=O)C(Cc2ccccc2)S/C1=N/N=C/c1cccs1 (configuration not stated) | 0 | 0 | 0 | 0 | 0 | 0
Cc1cc(/C=N/n2c(COc3ccccc3C)nc3ccccc3c2=O)c(O)c([N+](=O)[O-])c1 | 1µM | 0 | ? | ? | 0 | ?
CCOC(=O)c1[nH]c(C)c(C(=O)OCC(=O)N2CC(=O)Nc3ccccc32)c1C | 15.8µM | 0 | 0 | 0 | 0 | 0
CCOc1ccc(-n2c(C)cc(/C=C3/C(=N)N4C(=NC3=O)SN=C4S(C)(=O)=O)c2C)cc1 | - | 0 | 0 | - | 18µM | -
O=C(Nc1cccn(Cc2ccccc2)c1=O)NC1CCCCC1 | ? | 0 | 0 | 0 | ? | 0
CCOC(=O)c1c(C)oc2c1c1c(c3ccccc32)OCN(Cc2cccnc2)C1 | 0 | 0 | 0 | 0 | 0.2µM | 0
COc1ccc(C(=O)CN2CCN(S(=O)(=O)c3cccc([N+](=O)[O-])c3)CC2)cc1 | 0 | 0 | 0 | 0 | 10µM | 0
O=C(C1CCN(S(=O)(=O)c2ccccc2F)CC1)N1CCc2ccccc2C1 | - | 0 | 0 | - | 0 | -
Cc1ccc(SCCC(=O)NCC2CCCO2)cc1 (configuration not stated) | 15.8µM | 0 | 0 | 0 | 0 | -115.3
SMILES | HPGD inh | IMPase Li cell | NPSR antag | IMPase cell inh | ALDH1A1 block | PNC inhibitor
c1ccc(COc2ccc(OCCOCCn3cncn3)cc2)cc1 | 0 | 0 | 0 | 0 | 0 | ?
CC(=O)c1sc(NC(=O)c2ccccc2)nc1-c1ccccc1 | - | 0 | 0 | - | ? | -
CC1=NOC(=O)/C1=C\c1ccc(-c2ccc(Cl)c(C(=O)O)c2)o1 | - | 0 | 0 | - | 0.89µM | -
CCOC(=O)N=S(N)(=O)c1ccccc1 (configuration not stated) | 0 | 0 | 0 | 0 | 0 | 0
O=C(Nc1ccc2c(c1)C(=O)NC2=O)c1ccc(Cl)s1 | - | 0 | ? | - | 0 | -
O=C(NC(=S)N1CCN(c2ccccn2)CC1)c1ccccc1 | 0 | 0 | 0 | - | 0 | -91.7
COc1ccc(CN(C(=S)Nc2ccccc2)C2CC(=O)N(c3ccc(Cl)cc3)C2=O)cc1 (configuration not stated) | 0 | 0 | ? | ? | 7.1µM | 0
CCCOP(=O)(c1ccc(N(C)C)cc1)C(O)c1cccnc1 (configuration not stated) | 0 | 0 | 0 | 0 | 0 | 0
C/C(=N/NC(=O)Cc1cccn1C)c1ccccc1 | 0 | 0 | 0 | 0 | 18µM | 0
CN(C)c1ccc(C(CNS(=O)(=O)c2ccc(F)cc2)c2c[nH]c3ccccc23)cc1 (configuration not stated) | 0 | 0 | 0 | - | ? | ?
Cc1cc(OCC(=O)NC(C)c2ccccc2)ccc1[N+](=O)[O-] (configuration not stated) | - | 0 | 0 | - | 25µM | -
c1ccc(-c2nnc(CN3CCN(c4ccccc4)CC3)o2)cc1 | - | 0 | 0 | - | 0 | -
O=C(Nc1ccccc1Cl)c1ccccc1 | - | 0 | 0 | - | 0 | -
CNC(=S)N/N=C/c1ccc(OCC(=O)Nc2c(C)cc(C)cc2C)c(OC)c1 | 0 | 0 | 0 | 0 | 0 | 0
S=c1[nH]nc(-c2ccc(Cl)cc2)n1-c1ccc2c(c1)OCCO2 | 14µM | 0 | 0 | - | ? | 0
Cc1cc(N2CCCC2)ccc1/C=N/n1cnnc1 | ? | 0 | ? | 0 | ? | 0
O=C1/C(=C/c2c[nH]c3ccccc23)CCC/C1=C\c1c[nH]c2ccccc12 | 0 | 0 | 0 | - | 1.3µM | 0
CC1=C/C(=N\N=C2\NC(=O)C(CC(=O)Nc3ccccc3F)S2)CC(C)(C)C1 (configuration not stated) | - | 0 | 0 | - | 0 | -
O=C(NCc1ccco1)Nc1cccs1 | 0 | 0 | 0 | 0 | 28µM | ?
O=C(CCC(=O)N1CCN(S(=O)(=O)c2ccc3ccccc3c2)CC1)Nc1cc(Cl)cc(Cl)c1 | - | 0 | 0 | - | 0 | -
CSc1ncccc1C(=O)Nc1ccc2nc(C)sc2c1 | - | - | 0 | - | - | -
Cc1ccc(Cn2nnc3c(=O)[nH]c(C4CCN(C(=O)c5cccs5)CC4)nc32)cc1 | 14µM | 0 | 0 | 0 | 0 | 0
CCCCN1C(=O)N(C)C2C1N(C)C(=O)N2CCCC (configuration not stated) | 0 | 0 | 0 | 0 | 0 | -100
COc1ccc(OC)c(NC(=O)CSc2ccc3ccccc3c2)c1 | - | - | 0 | 0 | 11µM | ?
COc1ccc(OC)c2c1C(=O)C(Cl)=C(Cl)C2=O | - | - | 6.31µM | - | - | -
O=C(O)c1ccc(N2C(=O)/C(=C/c3ccc(-c4ccc([N+](=O)[O-])cc4)o3)C=C2c2ccccc2)cc1 | - | 0 | 10µM | - | ? | -
COc1ccc(C/C(N)=N/O)cc1 | 0 | 0 | 0 | - | 0 | 0
CC(C)NC(=O)COC(=O)Cn1[nH]c(=O)c2ccccc2c1=O | - | 0 | 0 | - | 0 | -
COc1ccc(COC(=O)N/N=C2/C[C@@H](O)[C@@H](O)[C@@H]3[C@@H]4C(=O)N(c5cccc(Oc6ccccc6)c5)C(=O)[C@H]4CC[C@H]23)cc1 | - | - | - | - | 0[13.5 µM] | -
O=C(O)/C=C\C(=O)Nc1ccccc1C(=O)N1CCN(c2ccc(Cl)cc2)CC1 | 0 | 0 | 0 | 0 | 0 | 0
